Out of some 5,500 compounds screened, about 2,000 (36%) were called active. Not shown: some 18% with an inconclusive outcome. Cut-off read from the data, not from the text of the source: active = normalized growth mostly below about 0.91 (no sharp cut-off); inconclusive = no clear call, values can overlap the other calls; inactive = mostly above about 0.92. Some of the results follow.
Experiment: chemical genetic growth profiling, strain panel (AID 1159580);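 note: tested at 20 µM; growth read once vehicle control cultures reached saturation at 30 °C; 1 = growth at the plate median or of vehicle wells; lower values mean less growth of the strain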
Details: growth OD

Measured: normalized growth

COc1ccc2c(c1)OCC(Cc1ccc(OC)c(O)c1)C2=O (stereo not drawn)
active: S. cerevisiae deletion strains, locus YLR258W, strain gsy2, active compounds read low 0.91 | S. cerevisiae deletion strains, locus YLR320W, strain mms22, active compounds read low 0.835 | S. cerevisiae deletion strains, locus YLR418C, strain cdc73, active compounds read low 0.81 | S. cerevisiae deletion strains, locus YMR205C, strain PFK2, active compounds read low 0.833 | S. cerevisiae deletion strains, locus YNL071W, strain lat1, active compounds read low 0.681 | S. cerevisiae deletion strains, locus YNL307C, strain MCK1, active compounds read low 0.824 | S. cerevisiae deletion strains, locus YPR163C, strain tif3, active compounds read low 0.842 | S. cerevisiae deletion strains, locus YPR167C, strain met16, active compounds read low 0.89
inactive: S. cerevisiae deletion strains, locus YJR043C, strain POL32, active compounds read low 0.998 | S. cerevisiae deletion strains, locus YJR066W, strain TOR1, active compounds read low 0.904 | S. cerevisiae deletion strains, locus YKL009W, strain mrt4, active compounds read low 0.94 | S. cerevisiae deletion strains, locus YKL068W, active compounds read low 0.97 | S. cerevisiae deletion strains, locus YKL085W, strain MDH1 (second series), active compounds read low 0.969 | S. cerevisiae deletion strains, locus YKL085W, strain MDH1, active compounds read low 0.969 | S. cerevisiae deletion strains, locus YKL160W, strain elf1, active compounds read low 0.925 | S. cerevisiae deletion strains, locus YKL190W, strain CNB1, active compounds read low 0.984 | S. cerevisiae deletion strains, locus YKR001C, strain vps1, active compounds read low 0.964 | S. cerevisiae deletion strains, locus YKR026C, strain gcn3, active compounds read low 0.966 | S. cerevisiae deletion strains, locus YKR091W, strain srl3, active compounds read low 0.962 | S. cerevisiae deletion strains, locus YLL001W, strain dnm1, active compounds read low 0.931 | S. cerevisiae deletion strains, locus YLL026W, active compounds read low 0.957 | S. cerevisiae deletion strains, locus YLL041C, strain sdh2, active compounds read low 0.955 | S. cerevisiae deletion strains, locus YLR027C, strain aat2, active compounds read low 0.933 | S. cerevisiae deletion strains, locus YLR039C, strain RIC1, active compounds read low 1.02 | S. cerevisiae deletion strains, locus YLR058C, strain SHM2, active compounds read low 0.958 | S. cerevisiae deletion strains, locus YLR102C, strain apc9, active compounds read low 0.955 | S. cerevisiae deletion strains, locus YLR113W, strain HOG1, active compounds read low 0.917 | S. cerevisiae deletion strains, locus YLR221C, strain rsa3, active compounds read low 0.923 | S. cerevisiae deletion strains, locus YLR262C, strain YPT6 (second series), active compounds read low 0.985 | S. cerevisiae deletion strains, locus YLR262C, strain YPT6, active compounds read low 0.986 | S. cerevisiae deletion strains, locus YLR268W, strain sec22, active compounds read low 0.976 | S. cerevisiae deletion strains, locus YLR330W, strain CHS5, active compounds read low 0.952 | S. cerevisiae deletion strains, locus YLR342W, strain FKS1 (second series), active compounds read low 0.955 | S. cerevisiae deletion strains, locus YLR342W, strain FKS1, active compounds read low 0.922 | S. cerevisiae deletion strains, locus YLR357W, strain rsc2, active compounds read low 0.998 | S. cerevisiae deletion strains, locus YLR370C, strain arc18, active compounds read low 0.97 | S. cerevisiae deletion strains, locus YLR371W, strain rom2, active compounds read low 0.975 | S. cerevisiae deletion strains, locus YLR384C, strain iki3, active compounds read low 0.948 | S. cerevisiae deletion strains, locus YML016C, strain PPZ1, active compounds read low 0.967 | S. cerevisiae deletion strains, locus YML032C, strain rad52, active compounds read low 0.949 | S. cerevisiae deletion strains, locus YML120C, strain ndi1, active compounds read low 0.938 | S. cerevisiae deletion strains, locus YML124C, strain tub3, active compounds read low 0.954 | S. cerevisiae deletion strains, locus YMR058W, strain fet3, active compounds read low 0.948 | S. cerevisiae deletion strains, locus YMR078C, strain ctf18, active compounds read low 0.95 | S. cerevisiae deletion strains, locus YMR125W, strain sto1, active compounds read low 1.01 | S. cerevisiae deletion strains, locus YMR129W, active compounds read low 0.948 | S. cerevisiae deletion strains, locus YMR223W, strain ubp8, active compounds read low 0.933 | S. cerevisiae deletion strains, locus YMR231W, strain pep5, active compounds read low 0.967 | S. cerevisiae deletion strains, locus YMR307W, strain GAS1, active compounds read low 0.97 | S. cerevisiae deletion strains, locus YNL067W, strain RPL9B, active compounds read low 0.944 | S. cerevisiae deletion strains, locus YNL183C, strain NPR1, active compounds read low 0.933 | S. cerevisiae deletion strains, locus YNL209W, strain ssb2, active compounds read low 0.978 | S. cerevisiae deletion strains, locus YNL233W, strain BNI4, active compounds read low 0.905 | S. cerevisiae deletion strains, locus YNL248C, strain rpa49, active compounds read low 0.919 | S. cerevisiae deletion strains, locus YNL250W, strain rad50, active compounds read low 0.94 | S. cerevisiae deletion strains, locus YNL271C, strain bni1, active compounds read low 0.952 | S. cerevisiae deletion strains, locus YNL298W, strain CLA4, active compounds read low 0.959 | S. cerevisiae deletion strains, locus YNL322C, strain KRE1 (second series), active compounds read low 0.949 | S. cerevisiae deletion strains, locus YNR049C, strain mso1, active compounds read low 0.967 | S. cerevisiae deletion strains, locus YNR052C, strain pop2, active compounds read low 0.937 | S. cerevisiae deletion strains, locus YOL012C, strain htz1 1.16 | S. cerevisiae deletion strains, locus YOL147C, strain pex11, active compounds read low 0.964 | S. cerevisiae deletion strains, locus YOR001W, strain rrp6, active compounds read low 0.898 | S. cerevisiae deletion strains, locus YOR061W, strain CKA2, active compounds read low 0.963 | S. cerevisiae deletion strains, locus YOR069W, strain VPS5, active compounds read low 0.96 | S. cerevisiae deletion strains, locus YOR070C, strain gyp1, active compounds read low 0.968 | S. cerevisiae deletion strains, locus YOR080W, strain dia2, active compounds read low 0.979 | S. cerevisiae deletion strains, locus YOR083W, strain WHI5, active compounds read low 0.911 | S. cerevisiae deletion strains, locus YOR106W, strain vam3, active compounds read low 0.886 | S. cerevisiae deletion strains, locus YOR136W, strain idh2, active compounds read low 0.962 | S. cerevisiae deletion strains, locus YOR144C, strain elg1, active compounds read low 0.95 | S. cerevisiae deletion strains, locus YOR184W, strain ser1, active compounds read low 0.906 | S. cerevisiae deletion strains, locus YOR231W, strain MKK1, active compounds read low 0.998 | S. cerevisiae deletion strains, locus YOR265W, strain rbl2, active compounds read low 0.962 | S. cerevisiae deletion strains, locus YOR270C, strain vph1, active compounds read low 0.823 | S. cerevisiae deletion strains, locus YOR290C, strain snf2, active compounds read low 0.897 | S. cerevisiae deletion strains, locus YOR316C, strain cot1, active compounds read low 0.959 | S. cerevisiae deletion strains, locus YPL051W, strain arl3, active compounds read low 0.939 | S. cerevisiae deletion strains, locus YPL055C, strain LGE1, active compounds read low 0.96 | S. cerevisiae deletion strains, locus YPL078C, strain atp4, active compounds read low 0.914 | S. cerevisiae deletion strains, locus YPL106C, strain sse1, active compounds read low 0.972 | S. cerevisiae deletion strains, locus YPL240C, strain hsp82, active compounds read low 0.946 | S. cerevisiae deletion strains, locus YPL241C, strain CIN2, active compounds read low 0.973 | S. cerevisiae deletion strains, locus YPL256C, strain CLN2, active compounds read low 1.01 | S. cerevisiae deletion strains, locus YPR119W, strain clb2, active compounds read low 0.95 | S. cerevisiae deletion strains, locus YPR141C, strain kar3, active compounds read low 0.971 | S. cerevisiae deletion strains, strain wtn01, active compounds read low 0.95 | S. cerevisiae strains, strain wild type, active compounds read low 0.973
